Results as given in the supplement of paper PMC6555819.

Key:
Test in all cases: PBM binding z-score (relative to random genomic background probes); higher = stronger binding; sequences stand for … in GC…GCGATTGACAGCGTAGAATGAAGG
[1] = system: PPARg:RXRa DBDmut IVT, anti-RXR (DBD mutation: RXRa K156A/R161A, NR concentration 270 nM, RXRa partner concentration 90 nM)
Method in brief: (§1)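 For binding z-scores, the reference was random background probes on custom Agilent 4×180K protein-binding microarrays. These arrays were incubated 1 h with ligand-free nuclear receptor dimers in PBS pH 7.4, 2% milk, 0.02% Triton X-100, 1 mM DTT, 0.2 mg/mL BSA and 0.4 mg/ml salmon testes DNA. Fluorescence was scanned after antibody detection of each partner (one per run) and regression-normalized.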

[2] = system: PPARg:RXRa IVT, anti-PPARg (NR concentration 270 nM, RXRa partner concentration 90 nM)
Method in brief: as §1

[3] = system: PPARg DBDmut:RXRa IVT, anti-PPARg (DBD mutation: PPARg1 K132A/R137A, NR concentration 270 nM, RXRa partner concentration 90 nM)
Method in brief: as §1

[4] = system: PPARg DBDmut IVT, anti-PPARg (DBD mutation: PPARg1 K132A/R137A, NR concentration 270 nM)
Method in brief: as §1

[5] = system: PPARg homodimer (NR concentration 180 nM)
Method in brief: as §1

[6] = system: PXR:RXRa (NR concentration 270 nM, RXRa partner concentration 90 nM)
Method in brief: as §1

[7] = system: PXR homodimer (NR concentration 270 nM)
Method in brief: as §1

[8] = system: RARa:RXR (NR concentration 270 nM, RXRa partner concentration 90 nM)
Method in brief: as §1

[9] = system: RARa homodimer (NR concentration 270 nM)
Method in brief: as §1

[10] = system: RARb:RXRa (NR concentration 270 nM, RXRa partner concentration 90 nM)
Method in brief: as §1

[11] = system: RARb homodimer (NR concentration 270 nM)
Method in brief: as §1

[12] = system: RARg:RXRa (NR concentration 270 nM, RXRa partner concentration 90 nM)
Method in brief: as §1

[13] = system: RARg homodimer (NR concentration 270 nM)
Method in brief: as §1

[14] = system: RXRa DBDmut IVT, anti-RXR (DBD mutation: RXRa K156A/R161A, NR concentration 90 nM)
Method in brief: as §1

[15] = system: RXRa homodimer (NR concentration 180 nM)
Method in brief: as §1

[16] = system: THRa:RXRa (NR concentration 90 nM, RXRa partner concentration 90 nM)
Method in brief: as §1

[17] = system: THRa homodimer (NR concentration 90 nM)
Method in brief: as §1

[18] = system: VDR homodimer (NR concentration 270 nM)
Method in brief: as §1

Sequence | PBM binding z-score [1] | PBM binding z-score [2] | PBM binding z-score [3] | PBM binding z-score [4] | PBM binding z-score [5] | PBM binding z-score [6] | PBM binding z-score [7] | PBM binding z-score [8] | PBM binding z-score [9] | PBM binding z-score [10] | PBM binding z-score [11] | PBM binding z-score [12] | PBM binding z-score [13] | PBM binding z-score [14] | PBM binding z-score [15] | PBM binding z-score [16] | PBM binding z-score [17] | PBM binding z-score [18]
AGACAAAGTTCATCTAGGTAACGTAAGATATGCT | 1.22 | 3.2 | 1.33 | 1.93 | 3.1 | 5.34 | 6.29 | 4.17 | 1.38 | 4.98 | 4.12 | 5.68 | 5.87 | 5.05 | 4.64 | 3.07 | 0.133 | 5.21
CCGACTGGGGCAAGGTTACCATTACGCACAGCCA | 2.66 | 3.49 | -0.296 | -0.507 | 0.706 | 0.214 | -0.376 | 0.792 | 0.0733 | 1.56 | 1.42 | 0.911 | 1.17 | -0.427 | 1.03 | 1.09 | 0.435 | 0.338
CCTACTGGGCCAGTCAGAGGTCATTGATCATATG | 3.73 | 3.52 | -0.533 | -0.399 | 2.3 | 4.85 | 1.42 | 4.37 | 0.375 | 2.92 | 3.65 | 3.94 | 2.79 | 0.705 | 3.71 | 2.94 | 1.03 | 3.27
CCTACTGGGCCATTCTGAGGTCATTGATCATATG | 4.08 | 4.24 | 0.979 | -0.299 | 1.5 | 4.42 | 3.46 | 3.85 | -0.372 | 2.57 | 3.32 | 3.38 | 1.96 | 1.23 | 2.4 | 4.22 | 4.5 | 3.8
AGAACGAGGGCACGCTGAGTTGATAGCGGAGTAG | 4.05 | 3.75 | 0.375 | 0.0426 | 0.25 | 1.35 | 0.0475 | 0.611 | 0.00108 | 2.42 | 1.17 | 1.85 | 2.56 | 1.97 | 1.26 | 1.86 | 0.248 | 2.34
ATTATTAGTTGACTTAGGGCAACCGATACGACGC | 0.113 | 0.899 | 2.01 | 2.21 | 2.16 | 1.14 | 1.53 | 0.95 | 2.43 | 1.12 | 1.41 | 1.11 | 1.23 | 0.507 | 0.918 | 1.65 | 1.03 | 1.41
CGTCCAAGGTCATAGGAGGTGAGTGAAGACAGAT | 2.78 | 4.36 | 0.426 | 0.754 | 2.6 | 4.84 | 1.4 | 4.65 | 0.644 | 5.24 | 4.33 | 5.74 | 5.64 | 3.53 | 5.36 | 5.3 | 2.93 | 2.82
CCTTACGGGTCACGAGGTTATAGCGCGACGAGCG | 3.89 | 5.36 | 1.53 | 2.01 | 3.21 | 4.57 | 0.486 | 6.3 | 1.06 | 4.56 | 3.63 | 5.98 | 5.29 | 1.62 | 6.87 | 3.59 | 1.07 | 1.9
ATATGTAGGTTACATCCGGGGCATTCAGGCTATG | 7.46 | 7.35 | 2.05 | 1.15 | 0.96 | 1.14 | 0.659 | 0.992 | 0.476 | 1.26 | 1.23 | 1.76 | 1.3 | 0.51 | 1.12 | 1.83 | 0.704 | 0.977
CGTCCAAAGTCAATGCTAGGTCAGTGAAAGCATT | 0.0357 | 0.544 | -0.669 | -0.616 | 1.04 | 0.434 | -0.027 | 1.07 | 0.396 | 1.68 | 2.39 | 2.4 | 1.31 | 0.43 | 0.344 | 2.01 | 0.698 | 0.435
CGAACTAGGTCAGAACAGGATAGTGAAGGATGAT | 7.17 | 7.33 | 2.09 | 2.21 | 1.07 | 0.283 | 0.0335 | 1.12 | 0.743 | 2.97 | 1.64 | 2.44 | 3.17 | 0.707 | 1.34 | 2.39 | 0.235 | 0.187
ACTAGCAGGCCAAGCTTGGGTCACTCAAACAAAG | 1.14 | 0.724 | -0.775 | -0.566 | 0.296 | 0.742 | -0.908 | 1.66 | -1.21 | 1.77 | 2.07 | 2.09 | 1.49 | -0.187 | 0.849 | 2.18 | 0.602 | -0.227
TCTATGAGTTGAAGGGCAACCGACGAGTCCGTTT | 1.46 | 0.477 | -0.166 | 0.0578 | -0.142 | 0.853 | 0.0161 | 0.674 | -0.22 | 1.37 | 1.12 | 0.637 | 0.461 | 1.55 | 0.971 | 0.511 | -0.405 | 1.57
TTACCAAGATGAAAGGTCGTTGATGCACGCCTTG | 0.675 | 1.47 | 0.794 | 0.0757 | 1.13 | 2.08 | 0.245 | 2.24 | 0.444 | 1.55 | 1.55 | 1.58 | 0.973 | 0.753 | 2.49 | 1.27 | -0.262 | 1.53
TAGCCTAGGTCATGCGGGCCAGTGTAGTGTCGGC | 1.76 | 2.75 | -0.395 | -0.723 | 0.153 | 1.23 | -0.733 | 1.69 | -1.29 | 3.72 | 3.06 | 3.69 | 4.29 | 0.446 | 2.6 | 2.99 | 0.878 | 0.567
TCTTGTAGATCAACAGGAGGTTACGAAAGATCGA | 1.67 | 1.04 | 0.791 | 0.725 | 0.494 | 0.945 | 0.0297 | 1.38 | -0.191 | 0.551 | 0.979 | 1.06 | 0.394 | 0.347 | 1.19 | 1.5 | -0.205 | 0.0245
GATACAGGGACAAGGCCAGAGTACGCGTATTGAT | 0.111 | 0.0816 | -0.754 | -0.819 | 0.187 | -0.396 | 0.236 | -0.445 | -0.566 | 0.943 | 0.843 | 0.288 | 1.06 | -0.24 | 0.00121 | 0.874 | 0.292 | 0.46
CTCGAAAGGTCGGTTGAGTTGAGTATACGGATAA | 0.55 | 0.513 | 0.723 | 0.673 | 1.04 | 3.89 | 0.374 | 1.81 | 0.0679 | 2.71 | 1.34 | 2.4 | 2.35 | 1.33 | 1.81 | 3.4 | 0.44 | 1.37
ATATGTAGGTTCAGGGTCATTCAGGTTGGTTCGC | 3.41 | 4.69 | 1.38 | 1.25 | 3.72 | 5.44 | 5.1 | 5.15 | 2.39 | 3.41 | 3.58 | 4.1 | 3.01 | 3.37 | 5.25 | 3.92 | 3.36 | 6.06
CCTTACGGGTCACTGAAAGGTTATAGCATTTGGA | 2.95 | 4.1 | 1 | 1.09 | 3.7 | 5.03 | 0.223 | 6.33 | 0.617 | 4.51 | 4.08 | 6.85 | 4.86 | 1.54 | 5.63 | 3.44 | 0.371 | 1.14
ACTATTAGTTGACTTAGGGCCACCGATACGACGC | 0.373 | 0.728 | 1.68 | 1.42 | 0.408 | 0.124 | 0.0401 | 0.753 | 0.459 | 0.755 | 0.765 | 0.549 | 0.739 | 0.785 | 0.774 | 2.48 | 0.956 | 0.47
GGAACGAGGGCATTCGAGTTGATTGCATGGCGAT | 2.85 | 2.45 | 0.178 | -0.205 | -0.105 | 3.88 | 1.55 | 1.03 | -0.634 | 1.84 | 0.671 | 1.07 | 1.15 | 3.28 | 0.842 | 3.52 | -0.335 | 3.28
ACTAGCAGGCCAAGTTTGGCTCACTCAAACAAAG | 0.281 | 0.0532 | -0.751 | -1.04 | -0.78 | -0.576 | -0.582 | -0.454 | -0.674 | 0.218 | -0.243 | -0.36 | -0.0918 | -0.118 | -0.415 | -0.267 | -0.863 | -0.448
